Compound activity deposited in PubChem BioAssay by several laboratories.
tim23-1 inh: tim23-1 yeast growth inhibition. S. cerevisiae tim23-1 growth, BacTiter-Glo luminescence, 24 h. inhibition, % at 20 µM. 330,000 tested, 1.3% active. AID 463212;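 active = growth inhibition of the mutant yeast at or above 50%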;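 note: temperature-sensitive mutant grown at 25 °C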
TIM10 inh: inhibits growth of TIM10 yeast strain. AID 463195. S. cerevisiae TIM10 strain growth, BacTiter-Glo luminescence, 24 h. inhibition, % at 10 µM. 330,000 tested, 1.4% active;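 active = inhibition of 40% or more at the single tested concentration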;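 note: wild-type TIM10 isogenic control strain grown at permissive 25 °C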
V-ATPase pHluor: regulators of yeast V-ATPase proton transport. AID 504577. 350,000 tested, 0.37% active. S. cerevisiae, pHLuorin cytosolic pH fluorescence. response, % at 10 µM; in the data active = response mostly above about 7.3%, no sharp cut-off; inactive = mostly below about 5.4%; note: actives read high
PfHsp90 yeast 2: growth inhibition of yeast expressing Plasmodium Hsp90 | S. cerevisiae expressing PfHsp90, BacTiter-Glo ATP, 48 h; yeast lacking PDR1 and PDR3 efflux regulators | inhibition, % at 9.4 µM | 310,000 tested, 0.32% active | AID 504621;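 active = every replicate shows inhibition above about 80%, whatever the replicate mean, limit read from the data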
tim10-1 inh: growth inhibitors of tim10-1 mutant yeast; 330,000 tested, 2.2% active; S. cerevisiae tim10-1 ts strain growth, BacTiter-Glo, 24 h; inhibition, % at 20 µM;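 active = inhibition of at least 40%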;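 note: mutant grown at 25 °C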
tim10-1 conf: confirmation of tim10-1 mutant yeast growth inhibitors; shares compounds with tim10-1 inh; S. cerevisiae tim10-1 ts strain growth, BacTiter-Glo, 24 h; inhibition, % at 20 µM; 7,400 tested, 56% active;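 active = inhibition of yeast growth at or above a set limit in either of two repeat tests at 20 µM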;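 note: tim10-1 mutant grown at permissive 25 °C to find synthetic lethal compounds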
A number is an active result; - = inactive; . = no result shown. An excerpt weighted towards active compounds, which were near 3.7% of everything screened.

SMILES	tim23-1 inh	TIM10 inh	V-ATPase pHluor	PfHsp90 yeast 2	tim10-1 inh	tim10-1 conf
COc1ccc(Cn2ccnc2SCC(=O)Nc2nnc(C)s2)cc1	-	-	-	-	-	.
O=C(Nc1ccc2c(c1)OCO2)c1cccc2c1C(=O)N(Cc1cccnc1)C2	-	-	-	-	42.9	33.6
COc1ccc(/C(C)=N/OCC(=O)Nc2nc3ccccc3s2)cc1	-	-	-	-	42	29
O=C(NNC(=S)Nc1ccc(Cl)cc1)c1ccccc1OC(F)F	-	-	-	-	42	39
CC(C)OCCCn1c(=S)[nH]c2ccc(N3CCOCC3)cc2c1=O	-	-	-	.	45	-
Cc1cc(C)cc(C(=O)NCc2ccc3c(c2)OCO3)c1	-	-	-	-	-	.
Cc1ccc(C(=O)NCCc2nnc3ccc(SCC(=O)Nc4ccccc4F)nn23)cc1	-	-	-	-	-	.
CC(=O)N1CCCc2cc(S(=O)(=O)N3CCCC3)ccc21	-	-	-	-	-	.
Fc1cccc(NC(=S)NC2CCCCCCC2)c1	-	-	-	-	50	-
COc1cc(SC)ccc1C(=O)NNC(=O)c1cc(C)oc1C	-	-	-	-	53	-
CC12CCC(C(=O)N(CC(O)CN3CCN(Cc4ccccc4)CC3)C1=O)C2(C)C (stereo unspecified)	-	-	-	.	-	.
OC1(C#Cc2c(-c3ccsc3)oc3ccc(N4CCOCC4)cc23)CCCCC1	-	-	-	-	41	-
Nc1cc(=O)[nH]c(SCc2cccc3ccccc23)n1	-	-	-	-	-	.
Nc1ccc2oc(-c3cccc(Br)c3)nc2c1	-	-	-	-	60	50
COc1ccc(CCNC(=O)CCc2nc3sc4c(c3c(=O)[nH]2)CCCC4)cc1	-	-	-	-	97.5	-
CC1CCCCC1n1c(=S)[nH]c2ccccc2c1=O (stereo unspecified)	-	-	-	.	42	-
CCCOC(c1ccccc1)(c1ccccc1)C(Oc1nc(C)cc(C)n1)C(=O)O (stereo unspecified)	-	-	-	-	-	.
CC(=O)Nc1cccc(Oc2nc(C(F)(F)F)nc3ccccc23)c1	-	-	-	-	-	.
CC(NC(=O)c1ccco1)C(=O)NC(C)c1cc(F)c(Cl)cc1Cl (stereo unspecified)	-	-	-	-	-	.
CC(C)(C)NC(=O)c1ccc(NC(=O)c2ccccc2-c2ccccc2C(=O)O)cc1	-	-	-	-	-	.
O=C(NCc1n[nH]c(=S)n1-c1ccc(Cl)c(Cl)c1)c1ccco1	-	-	-	-	-	.
CCOC(=O)N1CCN(C2=C(NS(=O)(=O)c3ccc(C)cc3)C(=O)c3ccccc3C2=O)CC1	-	-	-	-	48.8	-
CC/C(=N\NC(=O)c1ccc(N2CCCC2=O)cc1)c1ccccc1	-	-	-	-	-	.
CC(=O)c1ccc(N2Cc3ccccc3C2=NC(=O)c2cccs2)cc1	-	-	-	-	-	.
COc1ccc2[nH]c3c(c2c1)CCN1C(=O)C(CC(=O)NCC24CC5CC(CC(C5)C2)C4)C[C@H](C(=O)N(C(C)C)C(C)C)[C@@]31C (stereo partly specified)	-	-	-	-	-	.
SMILES	tim23-1 inh	TIM10 inh	V-ATPase pHluor	PfHsp90 yeast 2	tim10-1 inh	tim10-1 conf
COc1ccc(-c2noc(CCC(=O)NCCc3ccccc3)n2)cc1OC	-	-	-	-	-	.
Cc1ccc(C(=O)O/N=C(\N)c2cccc([N+](=O)[O-])c2)cc1	-	-	-	-	52.0	71.8
O=c1c2cc(N3CCOCC3)ccc2[nH]c(=S)n1Cc1ccc(Cl)cc1	-	-	-	-	-	.
CCc1ccc(-c2cc(C)no2)cc1S(=O)(=O)NCc1ccccc1OC	-	-	-	-	40.6	-
C=CCNc1nc(C)c(CNc2c(C)cc(C)cc2C)nc1C#N	-	-	-	-	-	.
O=C(NCc1ccco1)c1cc2nc(-c3cccs3)cc(C(F)(F)F)n2n1	-	-	-	-	43	-
CN(C1CCCCC1)S(=O)(=O)c1ccc(NC(=O)c2ccc(Br)o2)cc1	-	-	-	-	52	42
N=c1n(CCN2CCCCC2)c2ccccc2n1CC(=O)c1ccc(Cl)c(Cl)c1	-	-	-	.	-	.
O=C(c1cc(Cl)ccc1F)N1CCCC(Nc2ccc3c(c2)OCCO3)C1 (stereo unspecified)	-	-	-	-	-	.
O=C(COC(=O)COc1ccc(Br)cc1)NC1CCCC1	-	-	-	-	-	.
Cc1ccc(-n2nc3cc(C)c(N)cc3n2)cc1	-	-	-	-	40.9	-
CCc1noc(C)c1C(=O)NNC(=O)c1ccccc1Cl	-	-	-	-	-	.
CCOc1ccc(NS(=O)(=O)c2ccc(C(=O)N(C)Cc3cccc(OC)c3OC)cc2)cc1	-	-	-	-	-	.
Cc1cc([N+](=O)[O-])ccc1N1C(=O)c2ccc(C(=O)Nc3ccccc3C(=O)O)cc2C1=O	-	-	-	-	-	.
CCOC(=O)c1cccnc1SCC(=O)N(CC)c1cccc(C)c1	-	-	-	.	40	35
CCCOc1ccccc1NC(=O)/C=C/C(N)=O	-	-	-	-	62	56
Cc1ccc(Cn2c(=S)[nH]c3ccc(N4CCOCC4)cc3c2=O)o1	-	-	-	.	46	-
Cc1ccc(S(=O)(=O)N2C[C@H]3[C@H]4C(=O)N(c5ccccc5)C(=O)[C@H]4C[C@H](OC(=O)NC4CCCC4)[C@@]3(O)C2)cc1	.	.	-	.	.	.
CC(C)N(CCNCC(O)COc1ccc(C(C)(C)c2ccccc2)cc1)C(C)C (stereo unspecified)	-	-	-	-	-	.
O=C(N/N=C/c1ccc([N+](=O)[O-])s1)c1cccc(Br)c1	-	-	-	-	52	-
O=C(Nc1ccc(C(=O)N2CCN(c3ccc(F)cc3)CC2)cc1)C1=CSCCO1	-	-	-	-	47	36
N#C/C(=C\c1c[nH]c2ccc(Br)cc12)c1ccccn1	-	-	-	-	48	35
CN(C)c1ccnc2sc(C(=O)c3ccc(Br)cc3)c(N)c12	-	-	.	-	43	-
Nc1ccc(SC(F)(F)F)cc1C(=O)c1ccccc1	-	-	-	-	50	-
COc1ccc(C(=O)C2CCCN(C(=O)c3cccc(N4CCCC4=O)c3)C2)cc1OC (stereo unspecified)	-	-	-	-	-	.
SMILES	tim23-1 inh	TIM10 inh	V-ATPase pHluor	PfHsp90 yeast 2	tim10-1 inh	tim10-1 conf
CCCCNC(=S)Nc1ccc(C(F)(F)F)cc1	-	-	-	-	54	31
CC(C)c1cc(-c2cc(C(=O)NCc3ccccc3)on2)nc(NCC2CC2)n1	-	-	-	-	44.2	-
COc1ccc(CCC(=O)OCC(=O)Nc2sccc2C#N)cc1	-	-	-	-	-	.
CCc1ccc(/C=C2\Oc3cc(OC(=O)N4CCOCC4)ccc3C2=O)cc1	-	-	-	-	50.5	-
C[C@@H](c1ccccc1)N1Cc2ccccc2Oc2cc(Br)ccc2S1(=O)=O	-	-	-	-	-	.
O=C(Nc1ccc2c(c1)OCO2)N1CCN(c2ncc(C(F)(F)F)cc2Cl)CC1	-	-	-	-	-	.
